Screen size: about 52,000 compounds; about 4,300 (8.3%) were called active. The sample as a whole holds a higher share of actives than the screen did. A number with no mark means an inactive call. No stated cut-off is given here; in the data, active means survival mostly below about 52% (no sharp cut-off); inactive means mostly above about 56%.

The test system of this test is DeltatarO mutant. The test can be described thus: growth inhibition of S. aureus wild type versus tarO mutant, primary screen, teichoic acid synthesis inhibitors, RN4220, OD600 (AID 463173). The conditions noted are these: OD600, 18 h, hits give low values, screened at 18.75 µg/mL (by protocol).
`CCOc1ccc(NC(=O)c2ccc(F)c(S(=O)(=O)N(CC)Cc3ccccc3)c2)cc1`: the survival is 78%.
As to `CCOC(=O)c1scc(-c2ccccc2)c1S(=O)(=O)Nc1cc(OC)cc(OC)c1`, the survival is 89%.
Turning to `CCS(=O)(=O)c1nc(S(=O)(=O)c2ccc(C)cc2)c(NCCCOC)s1`, the survival was 97%.
As for `Cc1ccc(CN2CCC(CNc3ncnc4onc(-c5ccc(Cl)cc5)c34)CC2)cc1`, the survival is 80%.
For the molecule `CCOC(=O)c1cnc2c(C(F)(F)F)cccc2c1Nc1cccc(C(=O)OC)c1`, the survival is 14% (active).
Next, `COc1ccc(NC(=O)Cn2c(SCc3ccc(F)cc3)nc3cccnc32)cc1OC`: 74%; `CC(=O)c1ccc(NC(=O)CCc2nc(-c3ccc(C)cc3)no2)cc1`: 67%.
Next, `CCCN1CCN(CCCNC(=O)c2cc3c(Cl)nc4ccccc4c3s2)CC1`: 116%; `CCc1cccc(NC(=O)Cn2c(=O)n(CC3CCC(C(=O)NC)CC3)c(=O)c3sccc32)c1` (centres undefined): 83%; `CCN(CC)S(=O)(=O)c1nnc(NC(=O)COc2ccccc2Cl)s1`: 95%.
The same measure for `Cc1nn2c(=O)cc(CN(C)c3ccccc3)nc2s1`: 135%.
Regarding `Cc1cc(Nc2ccccc2C)c2cccc(C)c2n1`, the survival is 62%.
The same measure for `Cc1cc(C)cc(-n2cnc3cc(C(=O)NCCc4ccccc4)ccc32)c1`: 78%; for `Cc1sc2ncn(CC(=O)N3CCN(c4ccccc4)CC3)c(=O)c2c1S(=O)(=O)N1CCN(c2ncccn2)CC1`: 126%.
The same measure for `COc1ccc(CNC(=O)C2CCN(S(=O)(=O)c3ccc(F)cc3)CC2)cc1`: 71%; for `CC(C)c1c(O)nc(SCCN2CCOCC2)[nH]c1=O`: 92%.
The same measure for `O=C(c1cc(-c2cccc(Cl)c2)on1)N1CCCCC1`: 46% (active); for `COc1cc(OC)cc(C(=O)Nc2cccc(-c3cn4ccsc4n3)c2)c1`: 6% (active).
For `COc1ccc(CCNC(=O)CCS(=O)(=O)c2cc3c(cc2Cl)NC(=O)CO3)cc1OC`, the survival is 90%.
Next, `CCc1cccc(-n2nnc(-c3nsc(NC(=O)c4cccs4)n3)c2C)c1`: -5% (active); `O=C(Nc1cc(C(F)(F)F)ccc1Cl)c1cnn(-c2ccccc2)c1-n1cccc1`: 0% (active); `O=C(CCSc1nnc(-c2ccco2)o1)Nc1ccccc1`: 86%.
Next, `CCN1CCN(CCCNC(=O)c2cc3c(s2)-c2ccccc2OC3)CC1`: 88%.
Next, `CCOC(=O)c1noc2nc(C)n(CC(=O)Nc3cc(Cl)ccc3OC)c(=O)c12`: 109%; `Cc1cccc(N2CCn3c2nc2c3c(=O)n(CCCc3ccccc3)c(=O)n2C)c1`: 76%.
Take `CC(=O)c1ccc(NC(=O)c2nc(-c3ccccc3)n(-c3ccc(Cl)cc3)n2)cc1`: the survival is 49% (active).
Next, `CCOc1ccc(CCNC(=O)c2c(C)oc3ncn(CC(C)C)c(=O)c23)cc1`: 72%; `CCOC(=O)CNC(=O)Nc1cc(C(=O)NCc2ccccc2OC)ccc1N1CCCC1`: 80%; `CCOC(=O)c1cnc2ccccc2c1NCCCO`: 104%.
Turning to `Cn1c(=O)oc2cc(S(=O)(=O)CCC(=O)NCCc3ccccc3)ccc21`, the survival is 96%.
Next, `COc1ccc(OC)c(C2CC(=O)c3c([nH]c(C(=O)OC4CCC(C)CC4)c3C)C2)c1` (centres undefined): 81%; `CCCN1C(=O)C(Cc2nc3ccccc3c(=O)n2CC)c2ccccc21` (centres undefined): 84%.
`CCOc1ccc(CCNC(=O)c2oc(=O)c3ccccc3c2-c2ccc(C)cc2)cc1OCC`: the survival was 70%.
As to `O=C(NCc1ccccc1)c1ccc2c(c1)nc1n2CCOC1`, the survival was 84%.
The same measure for `COc1cccc(NC(=O)c2cnc(SCC(=O)N3CCOCC3)n(C)c2=O)c1`: 120%; for `COc1cc(NC(=O)Cn2c(=O)n(Cc3ccccc3)c(=O)c3oc4ccccc4c32)cc(OC)c1`: 85%.
For the molecule `CCN(CC)C(=O)Cn1cc(SCC(=O)Nc2ccccc2C)c2ccccc21`, the survival is 74%.
Next, `CC1CN(C(=O)NCc2ccccc2)c2cc(Cl)ccc2O1` (centres undefined): 49%; `CC(=O)Nc1ccc(NS(=O)(=O)c2c(C(=O)N3CCCCCC3)c(C)n(C)c2C)cc1`: 66%; `Cc1cc(C)c2nc(N(Cc3cccnc3)C(=O)Cc3ccccc3)sc2c1`: 79%.
The same measure for `COc1ccc(C)cc1NC(=O)COc1cc(=O)n(C)c2ccccc12`: 90%; for `COc1cccc(NC(=O)CSc2c3c(nc4ccccc24)CCCC3)c1`: 43% (active); for `CCOC(=O)Cn1c(=O)n(-c2ccccc2OC)c2nc(-c3ccccc3)nc(C(N)=O)c21`: -1% (active).
In the case of `Cc1ccc(NC(=O)CSc2ccc(-c3sc(-c4ccccc4)nc3C)nn2)cc1F`, the survival was 25% (active).
Next, `CCOc1ccccc1NC(=O)c1ccc2c(c1)CCN2S(C)(=O)=O`: 75%.
The same measure for `COc1cc(C(c2nnnn2C2CCCCC2)N2CCc3ccccc3C2)ccc1O` (centres undefined): 62%; for `CCCN1CCc2nc(N3CCN(CC)CC3)ncc2C1`: 72%.
The same measure for `O=C(Nc1cccc(Cl)c1)C(Cc1ccccc1)n1cccc1` (centres undefined): 11% (active).
As to `O=C(NCCc1ccccc1)c1cnn(-c2ccc(F)cc2)c1-n1cccc1`, the survival is 58%.
Next, `Cc1cc(C(=O)Nc2ccc(C(C)C)cc2)c2c(C)nn(-c3ccccc3)c2n1`: 73%; `CCOc1ccccc1NC(=O)c1c(NC(=O)c2ccccc2)sc2c1CCCC2`: 58%.
Next, `CCOC(=O)c1c(-c2ccccc2)oc2ccc(N(C(C)=O)S(=O)(=O)c3ccc(CC)cc3)cc12`: 69%; `COc1cccc(NC(=O)NCc2ccc3c(c2)CCN3C(=O)c2ccccc2)c1`: 52% (active); `COc1ccc(-c2nc(CS(=O)CC(=O)NCc3ccccc3Cl)c(C)o2)cc1OC` (centres undefined): 72%.
Next, `CCCCOC(=O)c1cccc(NC(=O)/C=C/c2ccccc2Cl)c1`: 14% (active); `CCC(C)NC(=O)c1c(C)oc2ncn(CC(C)C)c(=O)c12` (centres undefined): 79%; `CCCCc1ccc(NC(=O)CSc2nc(=O)[nH]c3c2CCCC3)cc1`: 74%.
Turning to `Cc1cccc(-c2nc(S(=O)(=O)c3ccccc3)c(N3CCN(c4ccccc4)CC3)o2)c1`, the survival is 112%.
Next, `COc1ccc(N2CCN(c3nc(-c4ccccc4F)nc4ccccc34)CC2)cc1`: 88%; `CCc1nnc2c(Nc3ccccc3Br)nc3ccccc3n12`: 93%.
Next, `Cc1cccc(-c2noc(-c3cccnc3NCc3ccc(Cl)cc3)n2)c1`: 73%; `CCOC(=O)c1c(-c2ccccc2)oc2ccc(OCc3ccccc3Br)cc12`: 38% (active); `Cc1cc(=O)n2nc(N3CCC(C(=O)NCCCOC(C)C)CC3)sc2n1`: 100%.
Next, `CCN1C(=C(C#N)C#N)C=Cc2cc(C)ccc21`: 70%.
`CCC(Sc1nc2cc(OC)c(OC)cc2c(=O)n1Cc1ccc(Cl)cc1)C(=O)NCCOC` (centres undefined): the survival is 91%.
The same measure for `O=C(Nc1cccc(C(=O)OCc2cc(=O)n3c4c(sc3n2)CCCC4)c1)c1ccccc1`: 102%; for `O=C(c1ccccc1/S(=N/S(=O)(=O)c1ccccc1)N1CCOCC1)N1CCOCC1` (centres undefined): 75%; for `COc1ccc(CNC(=O)CN2C(=O)COc3ccc(S(=O)(=O)N4CCOCC4)cc32)cc1`: 75%.
The same measure for `CC1CCN(S(=O)(=O)c2ccc(C(=O)Nc3nc4ccc(F)cc4s3)cc2)CC1`: 46% (active); for `Cn1c(=O)c(C(=O)NCCN2CCNCC2)c(O)c2ccccc21`: 68%; for `Cc1ccc2nc(NC(=O)CSc3nccn3Cc3ccccc3)sc2c1`: 37% (active).
The same measure for `COc1ccc(-c2[nH]c3c(c2-c2c(-n4cccc4)n(C)c(=O)[nH]c2=O)c(=O)[nH]c(=O)n3C)cc1F`: 63%.
For the molecule `COc1ccc2c(C)c(CCC(=O)NCCc3ccccc3OC)c(=O)oc2c1`, the survival is 77%.
Next, `O=C(Nc1ccc(S(=O)(=O)N2CCC(c3nc4ccccc4s3)CC2)cc1)c1ccccc1F`: 57%.
In the case of `CCN(CCCNC(=O)c1cc2c(Cl)nc3ccccc3c2s1)Cc1ccccc1`, the survival is 94%.
Turning to `COc1ccc(CCNc2ncnc3onc(C)c23)c(OC)c1`, the survival is 100%.
The same measure for `CNS(=O)(=O)c1cn(CC(=O)N2CCN(c3ccccc3F)CC2)cc1S(=O)(=O)NC`: 71%; for `Cc1ccc(S(=O)(=O)N2CCN(S(=O)(=O)c3ccc(C)cc3)CC2)cc1`: 96%; for `CCOC(=O)COc1ccc(C)cc1C(=O)c1ccn2nc(-c3ccc(F)cc3)cc2n1`: 69%.
On to `O=C(CCS(=O)(=O)c1cc2c(cc1Cl)NC(=O)CO2)NCc1ccccc1`, for which the survival was 106%.
Next, `Cn1c(O)c(N=NC(=O)c2ccccc2)c2ccccc21`: 105%; `CCOc1ccccc1CNC(=O)c1cc(-c2ccc(C)c(C)c2)nc2ccccc12`: 74%.
The same measure for `Cc1nn(C)c2c1c(-c1ccccc1)cc(=O)n2CC(=O)NC(C)(C)C`: 113%; for `Cc1n[nH]c(=S)n1CC1CCCO1` (centres undefined): 77%.
Next, `Cc1ccc(-c2n[nH]c3c2C(c2ccc(C(C)(C)C)cc2)NC3=O)cc1` (centres undefined): 109%; `CCc1ccccc1N1C(=O)N(CC(=O)c2ccc(Cl)cc2)c2ccccc2S1(=O)=O`: 82%; `Cc1nc2sccn2c1-c1csc(Nc2cccc(Cl)c2C)n1`: 15% (active).
For the molecule `c1ccc(CN2CCCN(c3nc4c(c(NCCN5CCOCC5)n3)CCCC4)CC2)cc1`, the survival was 103%.
The same measure for `COc1ccc(-c2nnc(SCc3cccc(Cl)c3)o2)cc1`: 22% (active).

Source of the values: PubChem BioAssay AID463173 (ICCB-Longwood Screening Facility, Harvard Medical School, 2010).
